Reference: the supplement of paper PMC6555819

How the values were obtained:
Assay in all cases: PBM binding z-score (relative to random genomic background probes); higher = stronger binding; sequences stand for … in GC…GCGATTGACAGCGTAGAATGAAGG
[1] = tested on: PPARg:RXRa DBDmut IVT, anti-RXR (DBD mutation: RXRa K156A/R161A, NR concentration 270 nM, RXRa partner concentration 90 nM)
Procedure, shortened: (§1)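 For binding z-scores, the reference was random background probes on custom Agilent 4×180K protein-binding microarrays. These arrays were incubated 1 h with ligand-free nuclear receptor dimers in PBS pH 7.4, 2% milk, 0.02% Triton X-100, 1 mM DTT, 0.2 mg/mL BSA and 0.4 mg/ml salmon testes DNA. Fluorescence was scanned after antibody detection of each partner (one per run) and regression-normalized.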

[2] = tested on: PPARg:RXRa IVT, anti-PPARg (NR concentration 270 nM, RXRa partner concentration 90 nM)
Procedure, shortened: as §1

[3] = tested on: PPARg DBDmut:RXRa IVT, anti-PPARg (DBD mutation: PPARg1 K132A/R137A, NR concentration 270 nM, RXRa partner concentration 90 nM)
Procedure, shortened: as §1

[4] = tested on: PPARg DBDmut IVT, anti-PPARg (DBD mutation: PPARg1 K132A/R137A, NR concentration 270 nM)
Procedure, shortened: as §1

[5] = tested on: PPARg homodimer (NR concentration 180 nM)
Procedure, shortened: as §1

[6] = tested on: PXR:RXRa (NR concentration 270 nM, RXRa partner concentration 90 nM)
Procedure, shortened: as §1

[7] = tested on: PXR homodimer (NR concentration 270 nM)
Procedure, shortened: as §1

[8] = tested on: RARa:RXR (NR concentration 270 nM, RXRa partner concentration 90 nM)
Procedure, shortened: as §1

[9] = tested on: RARa homodimer (NR concentration 270 nM)
Procedure, shortened: as §1

[10] = tested on: RARb:RXRa (NR concentration 270 nM, RXRa partner concentration 90 nM)
Procedure, shortened: as §1

Sequence | PBM binding z-score [1] | PBM binding z-score [2] | PBM binding z-score [3] | PBM binding z-score [4] | PBM binding z-score [5] | PBM binding z-score [6] | PBM binding z-score [7] | PBM binding z-score [8] | PBM binding z-score [9] | PBM binding z-score [10]
ATCTCTATGTAAGACTCAGTTCAGTGAAGAACGC | -0.194 | -0.197 | 0.298 | 1.3 | 0.674 | 0.52 | 1.01 | 0.0686 | 0.753 | 0.0321
TCAGATAGGTAAACAGGTGAAAGTCCGTAAGTTA | 2.93 | 2.15 | 0.778 | 0.465 | 0.969 | 0.684 | 0.401 | 1.05 | 1.15 | 0.891
CCTTATGGGTCACTGACAGGTTATAGCATTTGGA | 5.9 | 6.16 | 0.901 | 0.187 | 2.16 | 2.86 | 0.162 | 3.89 | 0.956 | 3.8
GGAACGAGGGCAAAGTTGATAGTATCTGTCGACG | 3.79 | 4.43 | 0.556 | -0.544 | 0.557 | 1.12 | 0.156 | 1.66 | -0.123 | 2.22
CCTTACGGGTCACTGACATGTTATAGCATTTGGA | 3.55 | 4.1 | 1.46 | 0.945 | 1.83 | 3.22 | 0.262 | 4.06 | 1.38 | 4.06
TCTATTAGTTGATTTGGGCAACCGAAACAGCGGA | 2.03 | 0.616 | 1.09 | 1.16 | 0.506 | 0.543 | 0.421 | 0.432 | 0.567 | 0.368
CCTAGTTGATCAAGGTCACACACGCTATAGGTAC | 2.26 | 3.44 | 1.49 | 1.07 | 3.39 | 4.28 | 3.62 | 4.24 | 2.05 | 3.95
AGTCAAAGTTCAGGACGAGCTAACGTAAAGCACG | -0.565 | 1.33 | 0.323 | -0.197 | 1.5 | 1.98 | 0.743 | 1.88 | 0.728 | 4.11
AGAACGAGGGCAATGAGTTGATAGCGCGGGTGGC | 3.57 | 2.39 | 0.0277 | -0.898 | -0.335 | 1.62 | 4.62 | -0.0907 | -1.01 | 1.96
CCTCACGGGTCACTCCAGGTTATAGCATCGGAGT | 0.962 | 1.92 | -0.553 | -0.76 | 1.7 | 4.86 | 0.245 | 3.93 | 0.83 | 3.69
GCATATAGGTTATACAAGGTGAAAGTCCGATTGT | 4.93 | 4.04 | 0.859 | 0.875 | 1.26 | 2.26 | 0.302 | 2.49 | 0.937 | 1.6
ACTAGCAGGCCATGGGTCACTCAAGATTAGTCCG | 0.912 | 2.7 | -0.371 | -0.346 | 0.473 | 0.85 | -0.43 | 1.56 | -0.392 | 1.94
CCTACTGGGCCCCGAAAGGTCATTGATTCAGTGA | 0.503 | 2.11 | -1.53 | -0.961 | 2.6 | 4.66 | 1.26 | 5.15 | 1.3 | 3.6
CCAGACAGGTGTGAAGGTAACTCAGCCTCGATTA | -0.0821 | -0.409 | -1.46 | -0.767 | 0.376 | -0.386 | 0.146 | -0.273 | 0.322 | -0.103
CCTGACGGGTCAAGGTTATAGCACGGGTGGTACG | 0.0106 | 1.52 | -0.561 | -0.647 | 1.94 | 2.74 | 0.233 | 3.65 | 0.717 | 3.78
ATATGTAGGTTAGCGGGTCATTCAGTTTGCGCAT | 7.62 | 7.02 | 2.14 | 1.79 | 2.58 | 3.07 | 5.07 | 2.89 | 1.16 | 2.31
CCTTACGGGTCAAGGTTATAGGACGGGTGGTACG | 1.92 | 3.64 | 0.411 | -0.184 | 2.15 | 3.39 | 0.631 | 4.15 | 0.493 | 4.13
CCGAGCAGGTTATGGGGCATTCAGGCAACGGTGA | 0.393 | 1.05 | -0.884 | -0.839 | 0.261 | -0.112 | -0.362 | 0.225 | -0.391 | 1.04
TTACCGAGGTGAGCTGAGGTCGTTGATCCAACTC | 1.35 | 2.15 | 0.433 | -0.145 | -0.159 | 5.27 | 0.0419 | 2.36 | -0.912 | 1.76
TCTAGTTGGTCAAAGGTTACACACTCGAAATGCG | 3.09 | 4.81 | 1.41 | 2.3 | 3.48 | 3.45 | 1.04 | 4.79 | 2.25 | 2.88
ATCTCAAGGTAACAAGTTCAGTGAAAGAGAGGAC | 0.525 | 1.3 | 1.3 | 1.1 | 1.41 | 1.88 | 2.27 | 1.33 | 1.14 | 2.08
TCTATTAGTTTAAGGGCAACCGACGAGTCCGTTT | 2.37 | 0.624 | 0.439 | 1.5 | 1.46 | 1.39 | 1.67 | 1.39 | 1.3 | 2.22
GCAGACAGTTGAAACGCAGGTAACTCAGGGTGGC | -0.661 | -0.74 | -1.02 | -0.586 | -0.714 | -0.372 | -0.779 | 0.0801 | -0.512 | -0.0972
CCTTACGGGTCAAGATTATAGCACGGGTGGTACG | 1.74 | 2.81 | -0.14 | 0.0306 | 2.2 | 2.85 | -0.0377 | 4.07 | 1.11 | 3.98
